These entries were drawn from the full list.
aSyn UTR act – Activators via SNCA 5'UTR binding, MLPCN. alpha-synuclein 5'UTR reporter, activators screen. activity score, % (tested at 7.5 µM), hits read low. hit rate 7.1% among 300,000. AID 1814, 2009; in the data active = activity score below about -60%
An asterisk follows results filed as active.

`Cc1cc(C)c2nc(NCCCNC(=S)NCCCN(C)C)c(C#N)cc2c1` gave aSyn UTR act 96.
CC(C)CN(C)C(=O)CCc1nnc(Cc2cccc(C(F)(F)F)c2)o1 was read as aSyn UTR act -143*.
`O=C(Cn1nc(C(=O)O)c2ccccc2c1=O)Nc1nc(-c2ccccc2)cs1` gave aSyn UTR act -71*.
`N#Cc1cnc(SCCc2ccccc2)nc1N` gave aSyn UTR act -71*.
`Cc1cc(C)c(S(=O)(=O)Nc2ccc(N(C)C)cc2)c(C)c1-n1cnnn1` gave aSyn UTR act -79*.
Cc1nc(NC(=O)C2CC3CCCC(C2)C3=O)sc1C (stereo unspecified) was read as aSyn UTR act -80*.
Screening COc1ccc(C(=O)/C=C/Nc2cccc(C)n2)cc1OC returned aSyn UTR act -195*.
Screening COc1cc(/C=N/OCC(=O)NC2CCCCC2C)ccc1OCc1ccc(Cl)cc1 (stereo unspecified) returned aSyn UTR act -98*.
Screening O=c1c(Br)c(NCc2ccccc2)cnn1-c1ccc(F)cc1 returned aSyn UTR act -68*.
For CN(C)c1ccc(/C=C/C(=O)c2ccccc2)cc1[N+](=O)[O-] the results were aSyn UTR act -195*.
Screening COC(=O)c1ccsc1NC(=O)c1ccc2c(c1)OCCO2 returned aSyn UTR act -97*.
Screening Cc1ccc(Nc2nc3c(c(=O)[nH]2)CCCC3)cc1 returned aSyn UTR act -143*.
`O=C(Oc1cccc(/C=N/NC(=O)c2ccccn2)c1)c1ccc([N+](=O)[O-])cc1` gave aSyn UTR act -100*.
Cc1oc(=O)c(NC(=O)c2ccccc2)cc1C(=O)c1ccccc1 was read as aSyn UTR act -205*.
CCOc1ccc2[nH]c(C(=O)N/N=C/c3ccccc3OC)cc2c1 was read as aSyn UTR act -116*.
Screening Cc1cccc(NC(=O)c2c(C)nn(-c3ccccc3)c2Cl)c1 returned aSyn UTR act -97*.
Screening Cc1ccc(NCCC(=O)c2cccc([N+](=O)[O-])c2)c(C)c1 returned aSyn UTR act -201*.
`CCC(=O)Nc1ccc(C(=O)N/N=C/c2ccccc2[N+](=O)[O-])cc1` gave aSyn UTR act -81*.
O=C(Nc1ccc2nc(-c3ccc(Br)o3)[nH]c2c1)c1ccco1 was read as aSyn UTR act -106*.
CCOc1ccc(N(CC(=O)Nc2cc(C)cc(C)c2)S(C)(=O)=O)cc1 was read as aSyn UTR act -88*.
Screening CC1CCN(C(=O)Cn2nnc(-c3cccs3)n2)CC1 returned aSyn UTR act -131*.
Screening CCCn1cnc2cc(NCc3ccc(Br)cc3)ccc21 returned aSyn UTR act -93*.
Screening Cc1cc(N/C=C/C(=O)c2ccc(Br)cc2)no1 returned aSyn UTR act -198*.
`Cc1ccc(NC(=O)C2CC3CCC2C3)c(Br)c1` (stereo unspecified) gave aSyn UTR act -110*.
`CC(=O)Nc1ccc2c(c1)c1ccccc1n2C(C)=O` gave aSyn UTR act -65*.
Screening CN1CCN(c2ccc(-c3ccnn3C(=O)Nc3cccc(C(F)(F)F)c3)cc2)CC1 returned aSyn UTR act -114*.
COC(=O)Cn1c(SCc2ccccc2)nc2ccccc21 was read as aSyn UTR act -166*.
Screening CCOC(=O)C1=NN(c2ccc(Cl)cc2)C(=O)C1 returned aSyn UTR act -144*.
COc1ccc(-c2noc(CCCC(=O)NC3CCCC3)n2)cc1 was read as aSyn UTR act 62.
For Cc1ccc(-c2[nH]n3c(=O)c4c(nc3c2C)CCCC4)cc1 the results were aSyn UTR act -75*.
Screening CCSc1ncc(/C=N/Nc2ccc([N+](=O)[O-])cc2)n1C returned aSyn UTR act -194*.
For O=C(Cc1cccs1)NCc1cccc(Br)c1 the results were aSyn UTR act -112*.
CSc1ccccc1OCc1cc(C(=O)N(C)Cc2ccc(C)o2)no1 was read as aSyn UTR act -123*.
Screening Nc1ccc2nc(-c3ccccc3)cnc2c1 returned aSyn UTR act -76*.
Screening Cc1cccc(NC(=O)Cn2c(/C=C/c3ccccc3)nc3ccccc32)c1 returned aSyn UTR act -123*.
N=c1c2c(n(Cc3cccc(Cl)c3)c3c1CCC3)CCCC2 was read as aSyn UTR act 55.
Screening Cc1ccnc(NC(=O)c2cnc(Cl)c(Cl)c2)c1 returned aSyn UTR act -62*.
For N#Cc1ccc(N2CCc3ccccc3C2)c([N+](=O)[O-])c1 the results were aSyn UTR act 81.
`Brc1ccc(C2=Nn3c(nnc3-c3n[nH]c4c3CCC4)SC2)cc1` gave aSyn UTR act 86.
For O=C(NC(=S)Nc1ccc2c(c1)OCCO2)c1ccc(F)cc1Cl the results were aSyn UTR act -136*.
COc1ccc(/C=N/Nc2ccc([N+](=O)[O-])cc2)cc1O was read as aSyn UTR act -298*.
`Cc1cc(C)c2nc(NNC(=O)c3ccc(S(=O)(=O)N4CCc5ccccc5C4)cc3)sc2c1` gave aSyn UTR act 75.
For CSc1ccc(NC(=O)Nc2cccn(Cc3ccccc3F)c2=O)cc1 the results were aSyn UTR act -76*.
Screening N/C(=N\OC(=O)c1cccnc1)c1ccccc1Cl returned aSyn UTR act -69*.
O=c1c2c(nc3cc(-c4ccccc4Cl)[nH]n13)CCS2 was read as aSyn UTR act -149*.
COc1cc(/C=N/Nc2ccc(C(F)(F)F)cn2)ccc1O was read as aSyn UTR act -147*.
Screening Cc1ccc(-c2nc3ccccc3s2)cc1NC(=O)c1ccc2c(c1)OCO2 returned aSyn UTR act -76*.
COc1ccc(NC(=O)CSc2nccn2Cc2ccco2)cc1 was read as aSyn UTR act -96*.
Screening CNc1oc(-c2ccccc2)nc1C#N returned aSyn UTR act -62*.
For CCCCOC(=O)c1ccc(-c2ccc(/C=N/NC(=S)NCC)o2)cc1 the results were aSyn UTR act -89*.
For COc1cc2c(cc1NC(=O)C(C)OC(=O)c1ccc(S(=O)(=O)Nc3ccccc3Cl)cc1)oc1ccccc12 (stereo unspecified) the results were aSyn UTR act -116*.
Screening Cn1c(NCc2ccc(Cl)cc2)nc2ccccc21 returned aSyn UTR act -100*.
COc1cccc(C(=O)Nc2nc(C)cs2)c1 was read as aSyn UTR act -142*.
COc1ccc(S(=O)(=O)N2CCN(c3ccccn3)CC2)cc1[N+](=O)[O-] was read as aSyn UTR act 45.
Cc1csc(NC(=O)c2cc3c(s2)-c2ccccc2OC3)n1 was read as aSyn UTR act -211*.
Screening Cc1cc(C)c(C#N)c(SCc2nc3ccccc3[nH]2)n1 returned aSyn UTR act -173*.
Screening CCC(=O)NCCc1nc2cc(NC(=O)c3ccccc3OC)ccc2n1C returned aSyn UTR act -71*.
For COc1ccc(C(=O)NC2=NCCS2)cc1 the results were aSyn UTR act -91*.
CN1CCC(=NOc2ccc([N+](=O)[O-])cc2)CC1 was read as aSyn UTR act -93*.
CCOC(=O)C1CCCN(Cc2cc(=O)oc3cc(C)ccc23)C1 (stereo unspecified) was read as aSyn UTR act -75*.
c1ccc(C2=Nc3ccccc3SC2c2nc3ccccc3[nH]2)cc1 (stereo unspecified) was read as aSyn UTR act -250*.
Screening CSc1ccccc1NC(=O)COc1ccc(Cl)cc1 returned aSyn UTR act -62*.
For Cc1ccc(C)c(C(=O)CSc2nnnn2C(C)C)c1 the results were aSyn UTR act -65*.
`Cn1c(=O)oc2cc(NC(=O)CCl)ccc21` gave aSyn UTR act -107*.
Screening CC1=NN(C(N)=S)C(=O)C1N=Nc1ccc(F)cc1 (stereo unspecified) returned aSyn UTR act -89*.
`COc1ccc2oc(C(=O)C3CC3)c(N)c2c1` gave aSyn UTR act -133*.
For O=C(CCCc1cccs1)Nc1ccc2c(c1)OCO2 the results were aSyn UTR act -182*.

Compound activity: PubChem BioAssay, Broad Institute
